# Out of some 5,500 compounds screened, about 2,000 (36%) were called active. Not shown: some 18% with an inconclusive outcome. The list shows a part of the results. Unmarked numbers belong to inactive results. No stated cut-off is given here; in the data, active means normalized growth mostly below about 0.91 (no sharp cut-off); inconclusive means no clear call, values can overlap the other calls; inactive means mostly above about 0.92.
# Assay: chemical genetic growth profiling, strain panel (AID 1159580);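 further: tested at 20 µM; growth read once vehicle control cultures reached saturation at 30 °C; 1 = growth at the plate median or of vehicle wells; lower values mean less growth of the strain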
# Settings: growth OD
structure (smiles),measurement,setting,value
CCOc1ccc(Cc2nccc3cc(OCC)c(OCC)cc23)cc1OCC,normalized growth,"S. cerevisiae deletion strains, locus YJR075W, strain HOC1, hits give low values",0.92
same,normalized growth,"S. cerevisiae deletion strains, locus YKL009W, strain mrt4, hits give low values",0.969
same,normalized growth,"S. cerevisiae deletion strains, locus YKL068W, hits give low values",0.986
same,normalized growth,"S. cerevisiae deletion strains, locus YKL085W, strain MDH1 (second series), hits give low values",0.985
same,normalized growth,"S. cerevisiae deletion strains, locus YKL085W, strain MDH1, hits give low values",0.985
same,normalized growth,"S. cerevisiae deletion strains, locus YKL160W, strain elf1, hits give low values",0.98
same,normalized growth,"S. cerevisiae deletion strains, locus YKL190W, strain CNB1, hits give low values",0.98
same,normalized growth,"S. cerevisiae deletion strains, locus YKR001C, strain vps1, hits give low values",0.88 (active)
same,normalized growth,"S. cerevisiae deletion strains, locus YKR026C, strain gcn3, hits give low values",0.975
same,normalized growth,"S. cerevisiae deletion strains, locus YKR091W, strain srl3, hits give low values",0.979
same,normalized growth,"S. cerevisiae deletion strains, locus YLL001W, strain dnm1, hits give low values",0.96
same,normalized growth,"S. cerevisiae deletion strains, locus YLL026W, hits give low values",0.984
same,normalized growth,"S. cerevisiae deletion strains, locus YLL041C, strain sdh2, hits give low values",0.975
same,normalized growth,"S. cerevisiae deletion strains, locus YLR027C, strain aat2, hits give low values",0.97
same,normalized growth,"S. cerevisiae deletion strains, locus YLR039C, strain RIC1, hits give low values",0.878
same,normalized growth,"S. cerevisiae deletion strains, locus YLR058C, strain SHM2, hits give low values",0.949
same,normalized growth,"S. cerevisiae deletion strains, locus YLR102C, strain apc9, hits give low values",0.978
same,normalized growth,"S. cerevisiae deletion strains, locus YLR113W, strain HOG1, hits give low values",1.02
same,normalized growth,"S. cerevisiae deletion strains, locus YLR221C, strain rsa3, hits give low values",0.982
same,normalized growth,"S. cerevisiae deletion strains, locus YLR258W, strain gsy2, hits give low values",0.968
same,normalized growth,"S. cerevisiae deletion strains, locus YLR262C, strain YPT6 (second series), hits give low values",0.871
same,normalized growth,"S. cerevisiae deletion strains, locus YLR262C, strain YPT6, hits give low values",0.861
same,normalized growth,"S. cerevisiae deletion strains, locus YLR268W, strain sec22, hits give low values",0.873 (active)
same,normalized growth,"S. cerevisiae deletion strains, locus YLR320W, strain mms22, hits give low values",0.949
same,normalized growth,"S. cerevisiae deletion strains, locus YLR330W, strain CHS5, hits give low values",0.979
same,normalized growth,"S. cerevisiae deletion strains, locus YLR342W, strain FKS1 (second series), hits give low values",0.901
same,normalized growth,"S. cerevisiae deletion strains, locus YLR342W, strain FKS1, hits give low values",0.963
same,normalized growth,"S. cerevisiae deletion strains, locus YLR357W, strain rsc2, hits give low values",0.899
same,normalized growth,"S. cerevisiae deletion strains, locus YLR370C, strain arc18, hits give low values",0.977
same,normalized growth,"S. cerevisiae deletion strains, locus YLR371W, strain rom2, hits give low values",0.966
same,normalized growth,"S. cerevisiae deletion strains, locus YLR384C, strain iki3, hits give low values",0.989
same,normalized growth,"S. cerevisiae deletion strains, locus YLR418C, strain cdc73, hits give low values",0.772 (active)
same,normalized growth,"S. cerevisiae deletion strains, locus YML016C, strain PPZ1, hits give low values",0.973
same,normalized growth,"S. cerevisiae deletion strains, locus YML032C, strain rad52, hits give low values",0.943
same,normalized growth,"S. cerevisiae deletion strains, locus YML120C, strain ndi1, hits give low values",0.965
same,normalized growth,"S. cerevisiae deletion strains, locus YML124C, strain tub3, hits give low values",0.979
same,normalized growth,"S. cerevisiae deletion strains, locus YMR058W, strain fet3, hits give low values",0.967
same,normalized growth,"S. cerevisiae deletion strains, locus YMR078C, strain ctf18, hits give low values",0.957
same,normalized growth,"S. cerevisiae deletion strains, locus YMR125W, strain sto1, hits give low values",1.01
same,normalized growth,"S. cerevisiae deletion strains, locus YMR129W, hits give low values",0.984
same,normalized growth,"S. cerevisiae deletion strains, locus YMR205C, strain PFK2, hits give low values",0.938
same,normalized growth,"S. cerevisiae deletion strains, locus YMR223W, strain ubp8, hits give low values",0.971
same,normalized growth,"S. cerevisiae deletion strains, locus YMR231W, strain pep5, hits give low values",0.979
same,normalized growth,"S. cerevisiae deletion strains, locus YMR307W, strain GAS1, hits give low values",0.769
same,normalized growth,"S. cerevisiae deletion strains, locus YNL067W, strain RPL9B, hits give low values",0.935
same,normalized growth,"S. cerevisiae deletion strains, locus YNL071W, strain lat1, hits give low values",0.985
same,normalized growth,"S. cerevisiae deletion strains, locus YNL128W, strain TEP1, hits give low values",0.967
same,normalized growth,"S. cerevisiae deletion strains, locus YNL153C, strain GIM3, hits give low values",0.961
same,normalized growth,"S. cerevisiae deletion strains, locus YNL183C, strain NPR1, hits give low values",0.899
same,normalized growth,"S. cerevisiae deletion strains, locus YNL209W, strain ssb2, hits give low values",0.98
same,normalized growth,"S. cerevisiae deletion strains, locus YNL233W, strain BNI4, hits give low values",0.917
same,normalized growth,"S. cerevisiae deletion strains, locus YNL248C, strain rpa49, hits give low values",0.942
same,normalized growth,"S. cerevisiae deletion strains, locus YNL250W, strain rad50, hits give low values",0.98
same,normalized growth,"S. cerevisiae deletion strains, locus YNL271C, strain bni1, hits give low values",0.979
same,normalized growth,"S. cerevisiae deletion strains, locus YNL298W, strain CLA4, hits give low values",0.993
same,normalized growth,"S. cerevisiae deletion strains, locus YNL307C, strain MCK1, hits give low values",0.875 (active)
same,normalized growth,"S. cerevisiae deletion strains, locus YNL322C, strain KRE1 (second series), hits give low values",0.982
same,normalized growth,"S. cerevisiae deletion strains, locus YNL322C, strain KRE1, hits give low values",0.986
same,normalized growth,"S. cerevisiae deletion strains, locus YNR049C, strain mso1, hits give low values",0.965
same,normalized growth,"S. cerevisiae deletion strains, locus YNR052C, strain pop2, hits give low values",0.974
same,normalized growth,"S. cerevisiae deletion strains, locus YOL006C, strain TOP1, hits give low values",0.771
same,normalized growth,"S. cerevisiae deletion strains, locus YOL012C, strain htz1",1.53
same,normalized growth,"S. cerevisiae deletion strains, locus YOL147C, strain pex11, hits give low values",0.969
same,normalized growth,"S. cerevisiae deletion strains, locus YOR001W, strain rrp6, hits give low values",0.966
same,normalized growth,"S. cerevisiae deletion strains, locus YOR061W, strain CKA2, hits give low values",0.978
same,normalized growth,"S. cerevisiae deletion strains, locus YOR069W, strain VPS5, hits give low values",0.98
same,normalized growth,"S. cerevisiae deletion strains, locus YOR070C, strain gyp1, hits give low values",0.976
same,normalized growth,"S. cerevisiae deletion strains, locus YOR080W, strain dia2, hits give low values",0.977
same,normalized growth,"S. cerevisiae deletion strains, locus YOR083W, strain WHI5, hits give low values",0.95
same,normalized growth,"S. cerevisiae deletion strains, locus YOR106W, strain vam3, hits give low values",0.928
same,normalized growth,"S. cerevisiae deletion strains, locus YOR136W, strain idh2, hits give low values",0.974
same,normalized growth,"S. cerevisiae deletion strains, locus YOR144C, strain elg1, hits give low values",0.974
same,normalized growth,"S. cerevisiae deletion strains, locus YOR184W, strain ser1, hits give low values",0.899
same,normalized growth,"S. cerevisiae deletion strains, locus YOR231W, strain MKK1, hits give low values",0.978
same,normalized growth,"S. cerevisiae deletion strains, locus YOR265W, strain rbl2, hits give low values",0.993
same,normalized growth,"S. cerevisiae deletion strains, locus YOR270C, strain vph1, hits give low values",0.849
same,normalized growth,"S. cerevisiae deletion strains, locus YOR290C, strain snf2, hits give low values",0.974
same,normalized growth,"S. cerevisiae deletion strains, locus YOR316C, strain cot1, hits give low values",0.967
same,normalized growth,"S. cerevisiae deletion strains, locus YPL051W, strain arl3, hits give low values",0.948
same,normalized growth,"S. cerevisiae deletion strains, locus YPL055C, strain LGE1, hits give low values",0.906
same,normalized growth,"S. cerevisiae deletion strains, locus YPL078C, strain atp4, hits give low values",0.962
same,normalized growth,"S. cerevisiae deletion strains, locus YPL106C, strain sse1, hits give low values",0.999
same,normalized growth,"S. cerevisiae deletion strains, locus YPL240C, strain hsp82, hits give low values",0.991
same,normalized growth,"S. cerevisiae deletion strains, locus YPL241C, strain CIN2, hits give low values",0.984
same,normalized growth,"S. cerevisiae deletion strains, locus YPL256C, strain CLN2, hits give low values",0.963
same,normalized growth,"S. cerevisiae deletion strains, locus YPR119W, strain clb2, hits give low values",0.964
same,normalized growth,"S. cerevisiae deletion strains, locus YPR141C, strain kar3, hits give low values",0.974
same,normalized growth,"S. cerevisiae deletion strains, locus YPR163C, strain tif3, hits give low values",0.898 (active)
same,normalized growth,"S. cerevisiae deletion strains, locus YPR167C, strain met16, hits give low values",0.97
same,normalized growth,"S. cerevisiae deletion strains, strain wtn01, hits give low values",0.924
same,normalized growth,"S. cerevisiae strains, strain wild type, hits give low values",0.961

# Source: PubChem BioAssay AID1159580 (chemical genetic matrix, 2015)
